mIDH1 inhibitor = human IDH1 R132H inhibition; IDH1-R132H enzyme, NADPH consumption, diaphorase/resazurin fluorescence; Potency, µM (series often up to 76.6 µM), most hits filed as inhibitors; actives 0.093% (n = 390,000); note: nearly all actives have a fitted effect of over 65% in size
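IDH1-R132H (0.5 ug/mL) preincubated 30 min with compound, then NADPH (0.016 mM) and alpha-KG (2 mM) added; 80 min at RT, pH 7.5. Remaining NADPH coupled via diaphorase/resazurin to fluorescence (540/590 nm); concentration-response curves normalized to no-enzyme control.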
TrxR1 substrate = rat thioredoxin reductase 1 substrate activity; purified TrxR1 substrate turnover, NADPH consumption readout; Potency, µM (titrated, usually from 114 µM); actives 0.01% (n = 390,000); AID 588456; note: nearly all actives have a fitted effect of over 50% in size
Target sequence (O89049 whole entry, looked up): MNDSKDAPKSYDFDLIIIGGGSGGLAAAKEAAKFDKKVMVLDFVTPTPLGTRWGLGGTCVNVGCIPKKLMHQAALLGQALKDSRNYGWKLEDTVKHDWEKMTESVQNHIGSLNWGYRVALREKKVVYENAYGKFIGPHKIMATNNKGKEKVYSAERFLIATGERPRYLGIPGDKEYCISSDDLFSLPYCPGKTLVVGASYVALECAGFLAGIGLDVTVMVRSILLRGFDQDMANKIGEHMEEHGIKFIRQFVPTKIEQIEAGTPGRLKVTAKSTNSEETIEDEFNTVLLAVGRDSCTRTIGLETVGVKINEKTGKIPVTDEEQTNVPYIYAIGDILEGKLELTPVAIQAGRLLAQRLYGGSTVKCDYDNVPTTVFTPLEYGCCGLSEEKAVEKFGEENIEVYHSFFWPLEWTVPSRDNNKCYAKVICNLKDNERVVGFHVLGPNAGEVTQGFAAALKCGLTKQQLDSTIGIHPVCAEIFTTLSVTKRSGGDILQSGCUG
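Rat TrxR1, dispensed at 90 nM, was prereduced with 400 uM NADPH (final) for 5 min at ~22 deg C, then incubated with compound 15 min before 400 uM selenite. A first-read NADPH fluorescence drop versus no-compound background flagged substrates.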
rTrxR1 inhibitor = rat TrxR1 inhibition; O89049; recombinant rTrxR1, NADPH fluorescence consumption, selenite substrate; Potency, µM (top dose mostly 114 µM), hits mostly inhibitors; actives 1% (n = 390,000); note: nearly all actives have a fitted effect of over 65% in size
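Rat TrxR1 (90 nM in the dispensed reagent) was pre-reduced with 400 uM NADPH for 5 min at room temperature, then incubated with compound for 15 min. After 400 uM selenite was added, NADPH fluorescence (Ex 340/Em 450 nm) was followed for 8 min.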
VDR inh = inhibitors of human vitamin D receptor | P11473 | Potency, µM, actives largely listed as inhibitors | VDR-SRC2-3 peptide fluorescence polarization, 2 h | actives 0.93% (n = 400,000) | AID 504847
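Fluorescence polarization assay of small-molecule disruption of VDR binding to coregulator peptide SRC2-3. Compounds and controls pin-transferred, then read after 2 h incubation at ambient room temperature.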
PLK1 PBD inh = inhibitors of human PLK1 polo-box domain binding | Potency, µM, most hits filed as inhibitors | AID 720504 | Plk1 PBD binding of FITC phosphopeptide, fluorescence polarization | actives 2.8% (n = 360,000); note: series mostly up to about 57 µM; nearly all actives have a fitted effect of over 65% in size
Sfp PPTase inh = Sfp phosphopantetheinyl transferase inhibition; Potency, µM, actives largely listed as inhibitors; Q9F4F7; actives 3.5% (n = 310,000); Biochemical Sfp PPTase activity, qHTS; AID 1490;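 note: the enzyme is Sfp with the accession as filed and its product quenches rhodamine fluorescence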
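Reaction rates are the 30-min fluorescence difference (ex 525, em 598 nm) in wells containing 15 nM Sfp, 5 uM rhodamine-CoA and 12.5 uM BHQ-2-YbbR at pH 7.6 with 10 mM MgCl2.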
Numbers stand for hits; i = inactive; ? = inconclusive; nt = no result given; [ ] = another dose, or the depositor's remark. Shown are actives, neighbours in structure and some others; about 5.2% of the full set was active somewhere. Calls come from the whole dose curve; as a rule, active = well fitted curve in the direction sought with a large enough effect; inconclusive = small, poorly fitted or top-dose-only effect, or another doubt; inactive = no such curve, though single readings can be large; an effect the other way counts as inactive or inconclusive.

SMILES	mIDH1 inhibitor	TrxR1 substrate	rTrxR1 inhibitor	VDR inh	PLK1 PBD inh	Sfp PPTase inh
O=C(N/N=C1/C(=O)c2cccc3cccc1c23)c1ccc(Cl)cc1	i	i	i	i	?	45µM
O=C(CCNc1cc(Cl)cc(Cl)c1)c1ccco1	i	i	8.9µM	i	i	i
CCCCCCCCCCCCCCCC[N+](C)(C)CCN(Cc1ccc(OC)cc1)c1ncccn1	i	i	i	i	i	14.1µM
O=C(NC(=S)Nc1cccnc1)c1cccc(Br)c1	i	i	56.2µM	i	i	i
CCC(Oc1ccccc1)C(=O)Nc1cc(-c2ccccc2OC)nn1-c1ccccc1 (stereo not drawn)	i	i	i	i	nt	nt
c1cncc(CNc2nc(-c3ccoc3)nc3ccccc23)c1	nt	nt	nt	?	nt	40µM
CCOC(=O)C(=Cc1ccc(OCc2ccc([N+](=O)[O-])cc2)c(OC)c1)C(=O)OCC	i	i	?	79.4µM	i	i
Cc1cc(C)nc(SCCC(=O)N(C)C)n1	i	i	i	i	?	50µM
C#CCN(C[C@@H]1[C@@H](OC(=O)NCC2CCCCC2)[C@@H](OC(=O)NCC2CCCCC2)Cn2c(=O)n(CCCCCC)c(=O)n21)S(=O)(=O)c1ccc(C)cc1	i	nt	nt	nt	i	nt
COc1cccc2c1C(=O)/C(=C/c1ccc(N(C)C)cc1)C2	nt	i	i	nt	nt	nt
O=C(N/N=C/c1cc2c3c(c1O)CCCN3CCC2)c1ccccc1O	i	i	i	i	i	i
COc1cc(/C=C2/SC(=S)N(C)C2=O)ccc1OC(=O)c1ccco1	i	i	i	i	i	i
O=C1/C(=C/c2ccccc2)SC(=S)N1C1CCS(=O)(=O)C1 (stereo not drawn)	i	i	i	i	i	i
COC(=O)c1ccc(NC(=S)NC(=O)c2cccnc2)cc1	i	i	?	i	i	89.1µM
CCC(C)c1ccccc1NC(=O)C(C)N(C)Cc1cccc(OC)c1 (stereo not drawn)	i	i	i	i	i	50µM
CC(=O)c1cccc(S(=O)(=O)NC2CC2)c1	i	i	i	i	27µM	i
CCN(CC)S(=O)(=O)c1cc(NC(=O)NCCCl)ccc1C	i	i	i	i	i	i
Cc1cc(-c2nc3ncccc3o2)ccc1NC(=O)c1ccc(Cl)cc1	i	i	i	i	nt	nt
Cc1cc(NN)nc2ccc(Cl)cc12	i	i	i	i	i	11µM
CC(=O)N1CCC(C(=O)Nc2nnc(C(C)C)s2)CC1	nt	i	i	i	nt	nt
CN(C)Cc1cc(C(C)(C)C)c(O)c(C(C)(C)C)c1	i	i	8.91µM	i	10.6µM	i
CCC(C)NC(=O)CCSc1nc(-c2ccc(OC)cc2)cc(C(F)(F)F)n1 (stereo not drawn)	i	i	i	i	nt	nt
O=C(NCc1ccco1)[C@@H]1CCCN1C(=O)c1cccs1	i	i	79µM	i	i	i
CCOc1ccc(/C=C(\C#N)C(=O)c2c(C)[nH]c3ccccc23)cc1OC	i	i	i	i	i	i
CC1CCc2c(sc3nc(CN4CCOCC4)nc(Sc4ccccc4)c23)C1 (stereo not drawn)	i	i	i	i	i	i
SMILES	mIDH1 inhibitor	TrxR1 substrate	rTrxR1 inhibitor	VDR inh	PLK1 PBD inh	Sfp PPTase inh
NC(=O)n1c(O)c(C(=O)c2cccs2)c2cc(Cl)ccc21	nt	nt	nt	44.7µM	nt	i
Cc1cnc2c(C)cccc2c1C	nt	i	i	nt	nt	nt
COc1ccc(Cc2nnc(NS(=O)(=O)c3ccc(Cl)cc3)s2)cc1OC	i	i	i	i	30µM	i
CN1C2CCC1CC(NS(=O)(=O)c1ccc(C#N)cc1)C2 (stereo not drawn)	i	i	i	i	i	i
COc1cc2nc(N3CCCN(C)CC3)nc(NC3CCOCC3)c2cc1OC	nt	i	i	nt	nt	nt
CC(=O)OCC(=O)N1N=C(c2ccc3ccccc3c2)CC1c1ccccc1 (stereo not drawn)	i	i	i	i	i	25µM
CCOC(=O)c1c(C)oc2nc(C)nc(NCCc3ccc(OCC)c(OCC)c3)c12	i	i	i	i	nt	nt
Cc1cc(O)c(C(c2ccccc2)N2CCN(C)CC2)c(=O)n1Cc1ccco1 (stereo not drawn)	i	i	8.9µM	i	nt	nt
CC1(C)Cc2c(sc3ncn(N)c(=N)c23)CO1	i	i	i	i	i	i
Cc1ccc2sc(C)[n+](CCC(C)S(=O)(=O)[O-])c2c1 (stereo not drawn)	i	i	i	?	i	40µM
COc1ccc(C(c2c(C)[nH][nH]c2=O)c2c(C)[nH][nH]c2=O)cc1Br	i	i	i	?	24µM	i
Cc1cccc(NC(c2ccc(C)s2)c2ccc3ccc(C)nc3c2O)n1 (stereo not drawn)	i	i	71µM	?	?	i
CCOc1ccc2nc(Cl)c(C3CC(c4ccc(C)cc4)=NN3C(=O)CCCC(=O)O)cc2c1 (stereo not drawn)	i	i	i	i	nt	nt
Cc1csc(SCC(=O)Nc2cc(S(=O)(=O)N(C)C)ccc2C)n1	i	i	i	i	i	nt
Cc1ccc([N+](=O)[O-])cc1NC(=O)C(C)NS(=O)(=O)c1ccc(F)cc1 (stereo not drawn)	i	i	i	i	24µM	i
COc1ccccc1N1CCN(C(=O)c2cc(-c3ccco3)on2)CC1	i	i	45µM	i	i	i
CC(C)=CNNC(=O)c1ccc(O)cc1	nt	i	i	nt	nt	nt
